Data: PubChem BioAssay (NCI)
About 79,000 compounds went through this panel and 15% of them were active in at least one assay; those are over-represented in the sample as a whole. Values without a mark were called inactive. Active and inactive are the calls of the source. Rule as the data show it: active = growth inhibition above about 70%; inactive = the rest.

What was measured:
[1] = NCI Yeast Anticancer Drug Screen. Data for the rad50 strain (AID 155);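 also: 0% = growth of vehicle-only cultures of the same strain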; conditions: S. cerevisiae rad50 strain growth inhibition, stronger effect = higher value
Summary of the method: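 A DNA repair-deficient yeast mutant serves as the test organism; compound-induced growth inhibition is calculated against vehicle-treated cells.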

[2] = NCI Yeast Anticancer Drug Screen. Data for the mec2-1 strain (AID 157); conditions: S. cerevisiae mec2-1 strain, stronger effect = higher value
Summary of the method: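 Cells of the genetically defined mec2-1 yeast strain are incubated with test compound. Inhibition of growth is calculated against vehicle-treated controls.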

[3] = NCI Yeast Anticancer Drug Screen. Data for the sgs1 mgt1 strain (AID 161);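 also: 0% = growth of cultures given vehicle only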; conditions: S. cerevisiae sgs1 mgt1 strain, stronger effect = higher value
Summary of the method: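 Mutant yeast exposed to compound; growth scored against vehicle-only wells.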

[4] = NCI Yeast Anticancer Drug Screen. Data for the cln2 rad14 strain (AID 165);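 also: 0% = growth equal to vehicle treated cultures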; conditions: S. cerevisiae cln2 rad14 strain, stronger effect = higher value
Summary of the method: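 The screen exposed genetically defined yeast (cln2 rad14) to test compounds and scored growth inhibition relative to vehicle-treated controls.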

[5] = NCI Yeast Anticancer Drug Screen. Data for the bub3 strain (AID 167); conditions: S. cerevisiae bub3 mutant strain, stronger effect = higher value
Summary of the method: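 Inhibition values come from growth of compound-treated mutant yeast normalised to vehicle-treated controls.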

[6] = NCI Yeast Anticancer Drug Screen. Data for the mlh1 rad18 strain (AID 175); conditions: S. cerevisiae mlh1 rad18 strain growth inhibition, stronger effect = higher value
Summary of the method: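 Compound-treated yeast growth, normalised to vehicle controls. Strain bears defined DNA repair mutations.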

[7] = at 5.0 µM (retest, dose inferred, filed as 0.5)
[8] = at 50.0 µM (retest, dose inferred, filed as 5.0)

Structure (SMILES)	growth inhibition [1, 7] [%]	growth inhibition [1, 8]	growth inhibition ([1]; at 50.0 µM) [%]	growth inhibition [2, 7] [%]	growth inhibition [2, 8]	growth inhibition ([2]; at 50.0 µM)	growth inhibition [3, 7] [%]	growth inhibition [3, 8]	growth inhibition ([3]; at 50.0 µM) [%]	growth inhibition [4, 7] [%]	growth inhibition [4, 8]	growth inhibition ([4]; at 50.0 µM)	growth inhibition [5, 7] [%]	growth inhibition [5, 8]	growth inhibition ([5]; at 50.0 µM) [%]	growth inhibition [6, 7] [%]	growth inhibition [6, 8]	growth inhibition ([6]; at 50.0 µM) [%]
CC(C)N(C(=O)CC1(O)CCCCC1)C(C)C	2	-14%	-0.25	-5	1%	-11.9%	1	-11%	-14.6	-6	4%	73.8% (active)	-1	6%	-9.25	0	-9%	1.85
O=C(OC1C2CCC2C2CC21)c1cc([N+](=O)[O-])cc([N+](=O)[O-])c1 (centres undefined)	-9	97% (active)	10.9	4	99% (active)	98.1% (active)	32	99% (active)	13	3	98% (active)	97.8% (active)	6	98% (active)	62.2	42	99% (active)	58.9
CC(C)(C)OC(=O)C(N(Cc1ccccc1)Cc1ccccc1)N(Cc1ccccc1)Cc1ccccc1	0	14%	12.1	2	9%	20.6%	2	17%	24.4	3	10%	-2.05%	0	11%	4.75	3	22%	30.3
